Data on six compounds can be found in PubChem BioAssay AID504909 (Southern Research Specialized Biocontainment Screening …, 2011).

Each structure is given as a SMILES string. Results with a measured potency or affinity are listed apart. The source made the active and inactive calls. How the calls were made is not given here.

The experiment in a line: Vero cell cytotoxicity, dose response, cytotoxicity control for M. tuberculosis growth inhibitor project, Vero cells, purified and synthesized compounds, set 5 (AID 504909). Particulars: series mostly up to 100 µM.
On to `O=C(CSc1nc2ccccc2c(=O)[nH]1)NC1CCCCC1`, for which the outcome was inactive. With `Cn1c(SCC(=O)NC2CCCCC2)nc2ccccc2c1=O`, the compound was called inactive. Next, `CNC(=O)CSc1nc2ccccc2c(=O)[nH]1`: “inactive”; `CC1CCN(C(=O)C2CCN(c3nnc(-n4cccc4)s3)CC2)CC1`: “inactive”; `Cc1nc(SCc2ccccc2Cl)[nH]c(=O)c1C`: “inactive”. Under `O=C(CSc1nc2c(c(=O)[nH]1)CCCC2)NC1CCCCC1` stands “inactive”.
